Values joined by “and” are separate entries in the source; they are usually repeats but may differ in a detail not shown here. Equal entries are not always repeated. Results filed as inconclusive are left out. A call without a number means that no potency is given here. Active and inactive are the calls of the source. The call rests on the fitted dose curve; in most records, active means well fitted cell-killing curve with a large enough effect in the repeat runs; inconclusive means weak or mixed curves, or effect the other way; inactive means no such curve, though single readings can be large or run the other way.
Potency means the concentration at half of the fitted maximal effect.

The experiment can be described thus: qHTS assay for identifying genotoxic compounds that show differential cytotoxicity against isogenic chicken DT40 cell lines with known DNA damage response pathways - wild type cell line (AID 743012). Further: nearly all actives have a fitted effect of over 60% in size. The following applies: DT40 wild type chicken cells viability, CellTiter-Glo, 40 h; series mostly up to 68.4 µM. An excerpt: U.S. Tox21 Program National Center for Advancing Translational Sciences [NCATS] NIH Chemical Genomics Center [NCGC] U.S. Environmental Protection Agency [EPA] National Institutes of Environmental Health Sciences [NIEHS] National Toxicology Program [NTP] U.S. Food and Drug Administration [FDA] Tox21 Assay Overview: DNA repair pathways play a critical role in cellular homeostasis by repairing DNA damage induced by endogenous processes and xenobiotics. Isogenic chicken DT40 cell lines deficient in different DNA repair pathways can be used to identify genotoxic compounds and aid in characterizing the nature of the DNA damage induced. Two DNA repair-deficient cell lines with disrupted genes, Rad54/Ku70 or Rev3, were used to screen the Tox21 10K compound library. Possible genotoxicity was based on the presence of a significant increase in cytotoxicity in one or more of the DNA repair-deficient cell lines compared to that observed in the parental DNA repair-proficient cell line. CellTiter Glo viability assay (Promega, Madison, WI) was used to measure cell viability in these cells after compound treatment. This assay includes the data from the wild type cell line.
Tox21 Assay Protocol Summary: 300 DT40 wild type cells in 5 uL/well were dispensed into white, solid-bottom 1536-well plates using a Multidrop Combi (ThermoFisher Scientific, Waltham, MA) dispenser. After the assay plates were incubated at 37 C/5% CO2 for approximately 0.5 hour, 23 nL of compounds dissolved in DMSO, positive controls or DMSO only was transferred into the assay plate by a pintool work station (Kalypsys, San Diego, CA). The assay plates were incubated at 37 C/5% CO2 for 40 hours. After 5 uL per well of CellTiter-Glo reagent was added into each well of the assay plates, the plates were incubated for 30 min at room temperature and the luminescence intensity of the plates was measured using a ViewLux (PerkinElmer, Shelton, CT) plate reader.
`CC1(C)S[C@@H]2[C@H](NC(=O)[C@@H](NC(=O)N3CCNC3=O)c3ccccc3)C(=O)N2[C@H]1C(=O)O`: the Potency entry is “inactive”.
In the case of `CC1(C)S[C@@H]2[C@H](NC(=O)[C@H](N)c3ccc(O)cc3)C(=O)N2[C@H]1C(=O)O` it was “inactive”.
In the case of `NC(=O)[C@@H]1CCCN1C(=O)[C@H](Cc1cnc[nH]1)NC(=O)[C@@H]1CCC(=O)N1` it was “inactive”; in that of `C=CC1=C(C(=O)O)N2C(=O)[C@@H](NC(=O)/C(=N\O)c3csc(N)n3)[C@H]2SC1` (stereo in doubt), “inactive”.
In the case of `Cc1cc(N)c2ccccc2[n+]1CCCCCCCCCC[n+]1c(C)cc(N)c2ccccc21` it was 2.54 µM (active); in that of `NC(=O)[C@@H]1C[C@]2(NC(=O)NC2=O)c2cc(F)ccc2O1`, “inactive”; in that of `CCN(CC)CC#CCOC(=O)C(O)(c1ccccc1)C1CCCCC1` (stereo not given), 11.9 µM (active).
For the compound `CC[C@@H](C)[C@H](N)C(=O)O`, the Potency entry is “inactive”.
In the case of `NS(=O)(=O)c1cc(Cl)c(Cl)c(S(N)(=O)=O)c1` it was “inactive”; in that of `CO/N=C(\C(=O)N[C@@H]1C(=O)N2C(C(=O)[O-])=C(C[n+]3cccc4c3CCC4)CS[C@H]12)c1csc(N)n1`, “inactive”; in that of `CCCCCCCCOC(=O)c1cc(O)c(O)c(O)c1`, 0.545 µM (active).
In the case of `CCCCCCCCCCCCN1CCCC1=O` it was 24.3 µM (active); in that of `CC(C)(C)c1ccc2c(S(=O)(=O)O)c(C(C)(C)C)ccc2c1`, “inactive”; in that of `CN1CC[C@H](c2c(O)cc(O)c3c(=O)cc(-c4ccccc4Cl)oc23)[C@H](O)C1`, 0.106 µM (active).
Turning to `CCC[C@@H]1C[C@@H](C(=O)N[C@@H]([C@H]2O[C@H](SC)[C@H](OP(=O)(O)O)[C@@H](O)[C@H]2O)[C@H](C)Cl)N(C)C1`, the Potency result was “inactive”.
In the case of `N[C@@H](Cc1cnc[nH]1)C(=O)O` it was “inactive”; in that of `C=C1[C@H](CO)[C@@H](O)C[C@@H]1n1cnc2c(=O)[nH]c(N)nc21`, 0.0237 µM (active); in that of `O=C1c2c(O)cccc2[C@H]([C@@H]2O[C@H](CO)[C@@H](O)[C@H](O)[C@H]2O)c2cc(CO)cc(O)c21`, “inactive”.
Regarding `CO[C@H]1C[C@@H]2CC[C@@H](C)[C@@](O)(O2)C(=O)C(=O)N2CCCC[C@H]2C(=O)O[C@H]([C@H](C)C[C@@H]2CC[C@@H](O)[C@H](OC)C2)CC(=O)[C@H](C)C=C(C)[C@@H](O)[C@@H](OC)C(=O)[C@H](C)C[C@H](C)/C=C/C=CC=C1C`, the Potency is 2.4 nM (active) and 3 nM (active).
In the case of `C=CC1=C(C(=O)O)N2C(=O)[C@@H](NC(=O)/C(=N/OCC(=O)O)c3csc(N)n3)[C@H]2SC1` (stereo in doubt) it was “inactive”; in that of `O=C1CCC(c2ccc(-n3ccnc3)cc2)=NN1`, “inactive”.
On to `CN1CCN(c2ccccc2/C=C2\SCCN(c3ccc(Cl)c(Cl)c3)C2=O)CC1`, for which the Potency is 4.33 µM (active).
In the case of `CC(C)=CCC/C(C)=C/CC/C(C)=C/CC/C=C(\C)CC/C=C(\C)CCC=C(C)C` it was “inactive”.
Turning to `O=C(O)COc1ccc(C(=O)c2cccs2)c(Cl)c1Cl`, the Potency result was “inactive”.
In the case of `NC(N)=NCc1cccc(I)c1` it was 5.96 µM (active) and 8.41 µM (active).
With `CO/N=C(\C(=O)N[C@@H]1C(=O)N2C(C(=O)O)=C(C[N+]3(C)CCCC3)CS[C@H]12)c1csc(N)n1`, the Potency result is “inactive”.
In the case of `CC12CCC(C1)C(C)(C)C2=O` (stereo not given) it was “inactive”.
Take `OCl`: the Potency result was “inactive”.
Take `CN[C@H](CC(C)C)C(=O)N[C@H]1C(=O)N[C@@H](CC(N)=O)C(=O)N[C@H]2C(=O)N[C@H]3C(=O)N[C@H](C(=O)N[C@@H](C(=O)O)c4cc(O)cc(O)c4-c4cc3ccc4O)[C@H](O)c3ccc(c(Cl)c3)Oc3cc2cc(c3O[C@@H]2O[C@H](CO)[C@@H](O)[C@H](O)[C@H]2O[C@H]2C[C@](C)(N)C(O)[C@H](C)O2)Oc2ccc(cc2Cl)[C@H]1O` (stereo not given in full): the Potency entry was “inactive”.
Take `C[C@]12O[C@H](C[C@]1(O)CO)n1c3ccccc3c3c4c(c5c6ccccc6n2c5c31)CNC4=O`: the Potency was 0.237 µM (active).
In the case of `OCC1(CO)COC(C(Cl)(Cl)Cl)OC1` it was “inactive”; in that of `CCCCCCCCCC[N+](C)(CCCCCCCCCC)CCC[Si](OC)(OC)OC`, 5.45 µM (active); in that of `CCCCCCCCCC(=O)NO`, “inactive”.
In the case of `CC/C=C\C/C=C\C/C=C\C/C=C\C/C=C\C/C=C\CCC(=O)O` it was 26.6 µM (active); in that of `CCCCCCCCCCCCCCCC(=O)OC[C@H](COP(=O)([O-])OCC[N+](C)(C)C)OC(=O)CCCCCCCCCCCCCCC`, “inactive”.
In the case of `CCCCCCCCCCCC[n+]1ccc2ccccc2c1` it was 0.168 µM (active).
For the compound `NCCCC[C@H](NC(=O)[C@@H]1CCCN1C(=O)[C@@H]1CSSC[C@H](N)C(=O)N[C@@H](Cc2ccc(O)cc2)C(=O)N[C@@H](Cc2ccccc2)C(=O)N[C@@H](CCC(N)=O)C(=O)N[C@@H](CC(N)=O)C(=O)N1)C(=O)NCC(N)=O`, the Potency entry is “inactive”.
In the case of `NCCO/C=C/[C@H](N)C(=O)O` it was “inactive”.
Consider `O=C1OC(=O)c2cc(-c3ccc4c(c3)C(=O)OC4=O)ccc21`, for which the Potency is 17.2 µM (active).
In the case of `COc1c(O)cc2c(c1O)[C@@H]1O[C@H](CO)[C@@H](O)[C@H](O)[C@H]1OC2=O`, the Potency result was “inactive”.

(Values after PubChem BioAssay (Tox21).)
